Bioassay records deposited in PubChem BioAssay by National Center for Advancing Translational Sciences (NCATS).
A selection: hits, their analogues and other compounds. The true share with any hit is near 5.3%.
HPGD block = qHTS Assay for Inhibitors of HPGD (15-Hydroxyprostaglandin Dehydrogenase). 15-hydroxyprostaglandin dehydrogenase [NAD(+)] (Homo sapiens), P15428. purified HPGD, NADH fluorescence kinetic, PGE2 substrate. Potency, µM, without a hit: at the top dose activity change, negative = inhibition, actives largely listed as inhibitors. 150,000 compounds, 4.3% hits; active means well fitted inhibition curve with a large enough effect, not every such curve was filed as active; inconclusive means small, poorly fitted or top-dose-only effect, or another doubt; inactive means no such curve, though single readings can be large or run the other way; further: potency means the concentration at half of the fitted maximal effect
Target sequence (P15428 whole entry, looked up): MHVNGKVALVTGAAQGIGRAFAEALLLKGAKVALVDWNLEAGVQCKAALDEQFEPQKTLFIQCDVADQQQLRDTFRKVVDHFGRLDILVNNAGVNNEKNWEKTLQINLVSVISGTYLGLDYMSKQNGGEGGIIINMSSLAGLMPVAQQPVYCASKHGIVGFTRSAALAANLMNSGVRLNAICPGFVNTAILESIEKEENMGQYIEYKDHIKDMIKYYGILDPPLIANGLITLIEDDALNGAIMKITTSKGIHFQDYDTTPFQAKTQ
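NADH formation kinetics: reaction with 30 uM PGE2 and 1 mM NAD+ (final), 20 nM enzyme, Tris-HCl pH 8 with Tween 20, after 15 min compound preincubation at room temperature. Fluorescence change, last versus first of five reads.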
15-hLO-2 inh = qHTS Assay for Inhibitors of 15-hLO-2 (15-human lipoxygenase 2). Polyunsaturated fatty acid lipoxygenase ALOX15B (Homo sapiens), O15296. purified 15hLO-2, xylenol orange hydroperoxide absorbance. Potency, µM (series often up to 57.1 µM), inactives show top-dose activity change, negative = inhibition, usual class: inhibitors. 110,000 compounds, 0.56% hits. AID 881, 2007; further: potency means the concentration at half of the fitted maximal effect; nearly all actives have a fitted effect of over 60% in size
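Enzyme 50 nM, AA 45 uM, 25 mM Hepes pH 7.5 + 0.01% Triton X-100; cpd preinc 15 min RT, rxn 90 min RT; stop/detect with 200 uM XO + 300 uM Fe(II) in 50 mM H2SO4, 30 min; A573/A405.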
12-hLO inh = qHTS Assay for Inhibitors of 12-hLO (12-human lipoxygenase) | Polyunsaturated fatty acid lipoxygenase ALOX12 (Homo sapiens), P18054 | purified 12-hLO, xylenol orange hydroperoxide absorbance | Potency, µM (top dose mostly 57.1 µM), inactives show at the highest dose activity change, negative = inhibition, most hits filed as inhibitors | 150,000 compounds, 0.12% hits; further: potency means the concentration at half of the fitted maximal effect; nearly all actives have a fitted effect of over 55% in size
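Lipoxygenase turnover measured by absorbance at 573 and 405 nm after Fe-XO development. Human 12hLO 150 nM, arachidonate 40 uM, pH 7.0 Hepes buffer with detergent; 15 min compound preincubation, 30 min reaction.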
PNC assembly inh = High Content Assay for Compounds that inhibit the Assembly of the Perinucleolar Compartment; PC3M PTB-GFP, PNC prevalence imaging, 16 h; active compounds read low; activity change (PNC), negative = inhibition, % at 10 µM; 140,000 compounds, 3.1% hits;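 active means readout at or below -70, meaning at least 70% loss of cells showing the perinucleolar compartment, a nuclear body marking cancer cells; inconclusive means readout between -30 and a set limit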;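 further: plate controls were DMSO wells for no effect and camptothecin positive control wells for full effect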
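Compounds are pinned in duplicate onto adhered PC3M cells stably expressing GFP-tagged PTB and incubated 16 h at 37 C. Cells are then fixed, nuclei stained with Hoechst, and PNC-positive cells counted.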
IMPase Li cell = qHTS Assay for Identifying the Cell-Membrane Permeable IMPase Inhibitors: Potentiation with Lithium. 210,000 compounds, 0.35% hits. CHO-M1 cells, IP1 TR-FRET (IP-One), carbachol + lithium. AID 1457, 2008. Potency, µM (titrated, usually from 59.4 µM), for inactives: top-dose activity, negative = IMPase inhibition, most hits filed as inhibitors;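 further: IP1 builds up when IMPase is blocked and the TR-FRET signal falls; potency means the concentration at half of the fitted maximal effect; plate controls were basal vehicle for no effect and high inhibitor control for full effect; nearly all actives have a fitted effect of over 50% in size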
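Readout is a homogeneous TR-FRET IP1 immunoassay (Ex 320, Em 665 and 620), where raised cytosolic IP1 lowers signal. Cells were CHO-M1 treated 30 min at 37C with test compounds plus a little lithium; AC50 values came from Hill-equation fitting.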
IMPase inh = qHTS Assay for Identifying the Cell-Membrane Permeable IMPase Inhibitors; CHO-M1 cells, IP1 accumulation, HTRF TR-FRET ratio; inhibition (IP1 accumulation), % at 46.1 µM; 120,000 tested, under 10 active; AID 901, 2007; active means well fitted curve in the direction sought with a large enough effect in the signal ratio, not every such curve was filed as active; inconclusive means small, poorly fitted or top-dose-only effect, or a change in a side signal; inactive means no such curve, though single readings can be large or run the other way; the % refers to the signal ratio;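 further: cells stimulated with carbachol in lithium chloride buffer; plate controls were DMSO basal wells for no effect and reference inhibitor wells for full effect; higher means more IMPase inhibition seen as more IP1 and lower FRET ratio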
Target sequence (P97697 whole entry, looked up): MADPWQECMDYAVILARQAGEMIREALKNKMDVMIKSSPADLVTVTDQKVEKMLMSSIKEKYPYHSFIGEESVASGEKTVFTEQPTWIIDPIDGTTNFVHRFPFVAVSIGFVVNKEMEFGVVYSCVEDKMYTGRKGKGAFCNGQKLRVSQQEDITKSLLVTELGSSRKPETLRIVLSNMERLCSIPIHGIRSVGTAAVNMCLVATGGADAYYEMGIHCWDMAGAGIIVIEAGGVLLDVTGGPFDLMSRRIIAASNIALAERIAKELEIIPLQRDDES
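The IP-One HTRF competitive assay in carbachol-stimulated CHO-M1 cells quantifies cellular IP1. Compounds spanned up to 46 uM final, and activity is expressed as AC50 from concentration-response fits of the ratio and donor data.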
* marks the source's active call; other numbers are inactive results; ? = inconclusive; . = no result given; [ ] = another dose, or the depositor's remark. Unless noted, the call rests on the fitted dose curve; in most records, active means well fitted curve in the direction sought with a large enough effect; inconclusive means small, poorly fitted or top-dose-only effect, or another doubt; inactive means no such curve, though single readings can be large; an effect the other way counts as inactive or inconclusive. Unless noted, on the % scale 0 is the no-effect control and ±100 the full control effect.

SMILES | HPGD block | 15-hLO-2 inh | 12-hLO inh | PNC assembly inh | IMPase Li cell | IMPase inh
CCN(C(=O)CSc1nnnn1-c1ccccc1)C1CCS(=O)(=O)C1 (stereo not drawn) | . | . | . | . | 4% | .
COc1ccc(Cl)cc1NC(=S)NCc1ccco1 | 13µM* | . | -2% | -8 | -2%[38.3 µM] | -13
CCOC(=O)c1cc2c(nc1NC(=S)Nc1ccccc1)CC(C)(C)OC2 | -4% | . | -4% | -82* | 4% | -6
N#CC1(NC(=O)CN2CCc3ccccc3C2)CCCC1 | . | . | . | . | -1% | .
Cc1ccc(NC(=O)CSC2=C(C#N)C(c3ccc4c(c3)OCO4)CC(=O)N2)cc1C (stereo not drawn) | -10% | . | -2% | -100* | 8% | -4
COCCNC(=O)CSCc1c(F)cccc1Cl | 22µM* | -2% | 4% | 42 | 0%[38.3 µM] | 3
CN1C(=O)C(Cl)(Cl)C(=O)c2ccccc21 | 22µM* | . | -13% | 28 | 8% | .
CCN(CC)C(=O)Cn1c(=O)n(CCCCCC(=O)Nc2ccccc2)c(=O)c2sccc21 | -5% | . | 4% | -113* | 4% | .
CCOc1ccc(NS(=O)(=O)c2cc(NC(=O)c3cccc(C)c3)ccc2Cl)cc1 | . | . | -2% | ? | . | 6
CO[C@H]1/C=C/O[C@@]2(C)Oc3c(C)c(O)c4c(O)c(c(/C=N/N5CCN(C)CC5)c(O)c4c3C2=O)NC(=O)/C(C)=C\C=C\[C@H](C)[C@H](O)[C@@H](C)[C@@H](O)[C@@H](C)[C@H](OC(C)=O)[C@@H]1C | -11% | ? | -17% | . | 27% | .
CC(=O)NC1=NN(C(C)=O)C(c2cccs2)S1 (stereo not drawn) | -11% | . | 5% | -100* | 7% | 2
CC(=O)[C@H]1[C@@H]2C(=O)N(c3cccc(Cl)c3)C(=O)[C@@H]2[C@H]2c3ccccc3C=CN21 | 35µM* | ? | 3% | 77 | 2%[38.3 µM] | -8
CCC(CC)NC(=O)COC(=O)c1cc(Br)ccc1Cl | 32µM* | . | -3% | ? | -5% | .
COc1ccc2c(CCNC(=O)c3ccco3)c[nH]c2c1 | ? | -22% | -14% | -114* | -1%[38.3 µM] | 12
CN1CCN(C(c2cccs2)c2nnnn2Cc2ccc(F)cc2)CC1 (stereo not drawn) | . | . | . | . | 16% | .
COc1ccc(-c2noc(-c3ccc(Cl)cc3[N+](=O)[O-])n2)cc1OC | 18µM* | . | 5% | ? | 9% | .
NCCSS(=O)(=O)CCN | ? | -6%[11.4 µM] | 13%[11.4 µM] | . | -3% | .
O=S(=O)(Nc1ccc(Cl)cc1)c1ccc(N2CCOCC2)c(NC(=S)NC2CC2)c1 | . | . | . | . | 3% | .
O=C(CCCc1nc2ccccc2s1)NCc1ccccc1 | 14µM* | . | -3% | -9 | -2% | .
COc1cc(/C=C2/C(=O)NN(c3cccc(F)c3)C2=O)ccc1OC(=O)c1ccco1 | 4µM* | . | -4% | -81* | 13% | 2
Cc1ccc(Oc2nc3c(c(=O)n(Cc4ccccc4F)c(=O)n3C)n2C)cc1 | -8% | 3% | 1% | -85* | 46%[38.3 µM] | -9
COC(=O)CSc1nc2c(c(-c3ccco3)c1C#N)CCCC2 | 13µM* | ? | -23% | 27 | -18%[38.3 µM] | -10
Cc1ccc(N2CCN(C(=O)C3CCC(CNS(=O)(=O)c4ccc(Br)s4)CC3)CC2C)cc1 (stereo not drawn) | . | . | . | . | . | -2
Cc1nn(CCC(=O)NNC(=S)NCC(C)C)c(C)c1Br | -5% | -2% | 3% | -112* | 15%[38.3 µM] | 2
CC(Oc1cccc(F)c1)C(=O)/C=C\N(C)C (stereo not drawn) | ? | -7% | -20% | -19 | -9%[38.3 µM] | ?
SMILES | HPGD block | 15-hLO-2 inh | 12-hLO inh | PNC assembly inh | IMPase Li cell | IMPase inh
O=C(CS(=O)(=O)c1c[nH]c2ccccc12)N1CCCCCC1 | . | . | . | . | -4% | .
c1ccc(Cc2nnc(N3CCOCC3)c3ccccc23)cc1 | 25µM* | 1% | 10% | ? | 14%[38.3 µM] | -14
CCOc1ccc2c(c1)sc(N)[n+]2Cc1cc(C)cc2cccnc12 | -11% | . | -1% | -85* | 27% | 21
CCOC(=O)c1sc(=S)n(-c2cc(F)ccc2F)c1N | 25µM* | -7% | -2% | -6 | -9%[38.3 µM] | -4
CS(=O)(=O)Nc1cccc(-c2nccc(-n3ccnc3)n2)c1 | 18µM* | ? | ? | . | 2% | .
CCOC(=O)c1c(-c2ccc(C)cc2)csc1NC(=S)NC(=O)c1ccccc1 | -3% | -19%[11.4 µM] | ? | 4 | 18%[38.3 µM] | 17[1.84 µM]
Cc1ccc(NC(=O)CS(=O)CC(=O)N(c2ccc(C)cc2)C(C)C(=O)NC2CCCCC2)cc1 (stereo not drawn) | -6% | . | -7% | -23 | -2% | 3
COc1ccc(C(=O)N2CCC3(CC2)CN(Cc2ccc(C#N)cc2)C3)cc1 | -9% | 29% | 1% | . | -3% | .
O=C(NCCSc1c[nH]c2ccccc12)c1ccco1 | 16µM* | . | 1% | -5 | 1% | -3
O=C(O)CCn1[nH]c(=O)ccc1=O | -11% | . | 3% | -100* | -6% | -10
CC1CN(c2ccccc2)C(=O)CS1 (stereo not drawn) | 16µM* | -15% | -1% | 41 | 25%[38.3 µM] | 1
Cc1cccc(C)c1NC(=O)CSc1nc(C)c(CC(=O)c2ccc(Br)cc2)c(C)c1C#N | -8% | -12% | 0% | 63 | ? | 0
O=c1cc(-c2ccccc2O)oc2ccc3ccccc3c12 | -1% | -8% | -5% | . | 13% | -6
Cc1c(NC(=O)/C(C#N)=C/c2ccc(-c3ccc(Cl)c(Cl)c3)o2)c(=O)n(-c2ccccc2)n1C | -10% | . | -3% | 19 | 15% | -2
O=C1CCCC(=O)C1=Cc1c[nH]c2ccccc12 | 22µM* | -17% | -5% | 21 | 18%[38.3 µM] | -5
CCCCC/C=C\C/C=C\CCCCCCCCCC(=O)NC(C)C(=O)O (stereo not drawn) | -5% | . | 5% | . | 17% | .
O=C(NCc1cccs1)C1CCC(CNS(=O)(=O)c2cccs2)CC1 (stereo not drawn) | -8% | 21% | -1% | -15 | 7%[38.3 µM] | -6
CCN(CC)CCCCC1CCN(CC(=O)N2c3ccccc3C(=O)Nc3cccnc32)CC1 | -14% | -2% | 5% | . | 32% | .
COc1ccc(N(C(=O)c2ccco2)S(=O)(=O)c2ccc(F)cc2)cc1 | 28µM* | . | 1% | 39 | 28% | 10
